# In the OligoGym collection:
# Target: TULP4
# Test: pooled miR-30 sensor sort-seq; sequence = guide strand
# Conditions: shRNA
# Also: reference of the scale not given here.
row,Sequence,sensor-assay potency score (higher = more potent)
1,TTCAAGCACACATCCACTGGGG,0.492
2,TTGTAGAACTTGACCATGGCAC,0.0563
3,TTGAAATTTATCCTCTGTGGAG,-0.662
4,TTCTTCTGCTCGGCTGTCCAGG,-0.627
5,TTAAAGTCACTCAAAGTCCTAG,0.213

# Target: TUSC2
# Test: as above
# Conditions: shRNA
row,Sequence,sensor-assay potency score (higher = more potent)
1,TCATAGAACATAGAGCCGCGGC,-0.488
2,TAGAACATAGAGCCGCGGCGCG,-1.07
3,TCTTGGTGACGATTGTCTCCTC,-0.566
4,AATCAGATTCTTATGCACTCGC,0.0606
5,ATTCTTATGCACTCGCCTCAGC,-1.06
6,TCTCCTCATAGAACTCGTGAGC,-1.05
7,AAGCTTGCTCAGCTCCTGCTGC,-0.817
8,TCCTCATCATAGAACATAGAGC,-1.99
9,TCATCATAGAACATAGAGCCGC,-0.771
10,TGTCTCCTCATAGAACTCGTGA,-0.468
11,TTGGTGACGATTGTCTCCTCAT,0.0125
12,TTCTTGGTGACGATTGTCTCCT,-0.377

# Target: TUT1
# Test: as above
# Conditions: shRNA
row,Sequence,sensor-assay potency score (higher = more potent)
1,AAACACACTTCGAAGTCCCTGG,0.0034
2,TGACAGAACTTGACCACAGGGC,0.248
3,TTGTCCATGACAACACTGGCCA,-0.399
4,TTGGGGTCTCTGCTAGTTCCGA,-1.32
5,TACTGAGGGAGACATCACCGTG,-1.54
6,TAGGAAGTACTCAGAGAGCTGA,0.227
7,TCCTTGTCCATGACAACACTGG,-1.19
8,TAGTTCTACCAGGTGCCGGTGC,-0.799
9,TCTAGCAGTGGTGAAGCTGGAG,-0.366
10,TCGTAGTTCTACCAGGTGCCGG,-1.53
11,TTTGGACTCGATACACCCCAGG,-0.836
12,TTCTCGCAGCTCGTAGTTCTAC,-0.83

# Target: TXLNG
# Test: as above
# Conditions: shRNA
row,Sequence,sensor-assay potency score (higher = more potent)
1,TTCCTTACGTTTGAACACCTTA,-0.525
2,TTAAACTATTCAAAACTGCTAA,-0.454
3,TTGCACTCTGAATCTTGCTGAC,0.000943
4,TTCGATGAGCTTCTTTAGCTTC,-0.258
5,TTCTTCTTCCTCTCGTGCCTGC,-0.0706
6,ATTTGCTTCTGAACACTCCTGC,0.776
7,TTCTCATTGAGCTCATTCCTTT,-0.993
8,TAACGTCTTATTGTGACGCTGA,0.553
9,TTTCTTTGTCATCTTTTCCATT,-0.923
10,TTTTAGTTGTACTTCCTGCTGT,0.554
11,TTTAGTTGTACTTCCTGCTGTT,0.906
